Source: PubChem BioAssay (several laboratories)
FAS TE block = FAS thioesterase domain inhibitors, primary screen, biochemical, fluorescence intensity, uHTS; Fatty acid synthase (Homo sapiens), P49327; recombinant FAS-TE, OMFH fluorogenic substrate, fluorescence endpoint; inhibition, % at 15 µM; 360,000 tested, 0.67% active;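 active = compounds whose normalised, plate-corrected inhibition of enzyme fluorescence in the single-dose primary screen is 50% or more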;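 note: 0% = DMSO with enzyme and 100% = substrate without enzyme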
MPTP inh = mitochondrial permeability transition pore inhibitors, primary screen, biochemical, isolated mouse mitochondria, absorbance. Ca2+ swelling absorbance, 30 min. inhibition, % at 10 µM. 360,000 tested, 1.4% active;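 active = inhibition of 50% or more, scaled per plate between neutral and stimulator controls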;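 note: 0% = DMSO wells given calcium and 100% = 1 mM EGTA wells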
Mot1-301 SUMO = yeast Mot1-301 growth rescue at high temperature, primary screen, SUMOylation pathway inhibitor project, S. cerevisiae, ATP luminescence, 38.5C | S. cerevisiae Mot1-301 growth rescue; percent above DMSO median, 100 means doubled | growth rescue, % at 18.8 µM | 320,000 tested, 1% active | AID 2716, 2010;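 active = every valid replicate shows activation above 250% relative to neutral control wells; inactive = the rest, any valid replicate at or below 250%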;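 note: OY570 slx delta 5 strain wells were the positive control but not used for scaling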
Cardio protect = cardioprotection against H2O2-induced cell death, primary screen, uHTS, H9c2 cells, ATPLite luminescence | H9c2 cardiomyocytes, H2O2 injury protection, 2 h | protection from H2O2 cell death, % at 20 µM | 360,000 tested, 0.63% active;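 active = compounds giving at least 50% protection of heart cells from peroxide-induced death in the single-dose screen, raw or plate-pattern-corrected value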;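 note: 0% = DMSO wells with peroxide and 100% = DMSO wells without peroxide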
aDG glyco act = activators of alpha-DG glycosylation, primary screen, uHTS, Pro5-aDG cells, AlphaScreen; alpha-DG glycosylation AlphaScreen (IIH6); 0% Pro5, 100% B10-LARGE cell signal; 360,000 tested, 0.22% active; AID 624168, 2012; activation, % at 10 µM;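 active = activation of at least 8% versus controls, or a plate z-score of at least 8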;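 note: Pro5 are CHO cells carrying HIG-tagged alpha-DG that lacks glycosylation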
Yeast superoxide = reduction of superoxide in aged yeast, primary screen, HTS; S. cerevisiae aged cells, superoxide DHE fluorescence; stronger effect = lower value; superoxide response (% of plate mean), % at 10 µM; 330,000 tested, 0.18% active;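 active = superoxide response under a set limit, about three screen SD below normal, cut at about 65% in these data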;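 note: yeast aged for seven days with compound at 30 °C before DHE staining; 100% = average MFI of all compound-treated wells on the plate with controls excluded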
* marks the source's active call; other numbers are inactive results; / = no result shown; ! = not active in a repeat. Most compounds without a hit are left out; they make up all but 3.8% or so of the library.

SMILES | FAS TE block | MPTP inh | Mot1-301 SUMO | Cardio protect | aDG glyco act | Yeast superoxide
O=C(CSc1nc2ccccc2o1)N/N=C/c1ccc(O)c(O)c1 | -9 | 7 | -1 | 67* | 0 | 102
COc1cc(C(=O)N/N=C/c2ccc(OC(=O)c3ccccc3Cl)cc2)ccc1O | 7 | 0 | 1 | 52* | 0 | 102
COc1ccc(-c2nn(C)c3sc(C(=O)NCc4ccco4)cc23)cc1OC | 3 | 1 | 192 | 10 | 0 | 108
CCc1ccc([C@@H]2CC=C(C(=O)O)[C@H](c3ccccc3F)N2S(=O)(=O)c2ccc(C)cc2)cc1 | -9 | 2 | 302* | 2 | 0 | 96
CC(Cc1cccs1)NC(=O)Nc1ccc(Cl)cc1 (configuration not stated) | 0 | 19 | 0 | -7 | 0 | 102
CC(OC(=O)CCc1nc2ccccc2c(=O)[nH]1)C(=O)NCc1ccc2c(c1)OCO2 (configuration not stated) | -8 | 3 | -11 | 67* | 0 | 97
O=C(NCc1ccc(F)cc1)Nc1ccc(Cl)cc1 | 3 | 38 | -18 | -12 | 1 | 110
CCCNC(=S)N1CCC(C(=O)c2ccc(F)cc2)CC1 | 0 | -1 | -11 | -5 | 0 | 104
Cc1ccc(OCc2ccc(C(=O)Nc3c(C)nn(Cc4c(F)c(F)c(F)c(F)c4F)c3C)o2)c([N+](=O)[O-])c1 | 38 | 2 | 2 | -15 | 4.0* | 119
CCOc1cccc(-c2c(C(=O)N/N=C(\C)c3ccccn3)nnn2-c2nonc2N)c1 | 1 | 0 | 31 | 51* | 1 | 102
c1ccc(-c2nn3c(-c4ccco4)nnc3s2)nc1 | -5 | 5 | -25 | 81* | 0 | 87
CCCCN(C(=O)COC(=O)COc1c(C)cc(C)cc1C)c1c(N)n(CCC)c(=O)[nH]c1=O | -5 | 0 | 287* | 0 | 0 | 98
COc1ccccc1-c1sc2cc3c(cc2c1-c1ccc2c(c1)OCO2)OCO3 | 29 | 0 | -13 | -1 | 0 | 96
CCSc1nnc(NC(=O)C2Cc3ccccc3CN2S(=O)(=O)CC)s1 (configuration not stated) | -4 | -1 | 18 | 64* | 0 | 95
CCCCCNC(=O)C(=O)C1C(=O)Nc2ccccc21 (configuration not stated) | 1 | 1 | -23 | -2 | 0 | 56*
O=C(Cc1ccc(NS(=O)(=O)c2ccc(F)cc2)cc1)NCc1cccnc1 | -6 | -1 | -1 | -4 | 0 | 88
CSCCC(NS(=O)(=O)c1ccccc1)C(=O)OCc1cc(=O)oc2cc(O)ccc12 (configuration not stated) | -1 | 1 | 111 | 56* | 0 | 97
Cc1cccc(C2=NN(c3ccc(Br)cc3)[C@@H](C(=O)N3CCOC3=O)[C@@H]2c2ccccc2)c1 | 72* | 0 | / | 5 | 0 | 99
CCN(CC)c1ccc(CN(C(=O)c2cccs2)C2CCS(=O)(=O)C2)cc1 (configuration not stated) | 6 | -1 | 0 | -4 | 0 | 100
O=C(CCn1cnc(-c2ccccc2)c1-c1ccccc1)N/N=C/c1ccccc1O | 19 | 10 | 13 | 57* | 0 | 94
COCCn1c(N)c(N(Cc2ccccc2)C(=O)COc2ccc(F)cc2Cl)c(=O)[nH]c1=O | -3 | 0 | 5 | 9 | 0 | 74
O=C(Nc1cc(Cl)ccc1C(=O)O)c1ccc(CN2C(=O)c3ccccc3C2=O)cc1 | 24 | 2 | 23 | 2 | 0 | 141
CCCCCCCCCCCCCC(=O)NO | -139 | 2 | / | 78* | 0 | /
CN(CC(=O)NNC(=O)CCNS(=O)(=O)c1ccccc1)S(=O)(=O)c1ccc(Cl)cc1 | -6 | -1 | 5 | -5 | 0 | 101
COc1ccc(CCNC(=O)c2ccc3c(c2)N(Cc2ccc(F)cc2)CCS3)c(OC)c1 | 23 | 3 | -16 | -2 | 0 | 92
SMILES | FAS TE block | MPTP inh | Mot1-301 SUMO | Cardio protect | aDG glyco act | Yeast superoxide
OCC(CO)(CO)N=Cc1cc(Br)ccc1O | 1 | -1 | -11 | 58* | 0 | 98
CCN1CCN(C(=S)NC(=O)/C=C/c2cccs2)CC1 | -6 | -5 | 676* | 22 | 0 | 104
O=C(COC(=O)c1c[nH]c(=O)[nH]c1=O)Nc1cccc([N+](=O)[O-])c1 | 4 | 3 | -1 | 1 | 0 | 103
COc1ccc(-c2cc(C(=O)N(C)Cc3ccccc3F)c3ccccc3n2)cc1OC | 22 | -1 | -22 | 66* | -1 | 109
CC(C)C1C(c2ccccc2)N(C)C(c2ccccc2)CC1(O)c1ccccc1 (configuration not stated) | 36 | 3 | 379* | -16 | 0 | 100
O=C(NCCN1CCN(c2cccc(Cl)c2)CC1)Nc1ccccc1 | -2 | 1 | 0 | 2 | 0 | 118
CCNCC(=O)N1c2ccccc2CCc2ccc(NC(=O)OCC)cc21 | -5 | 0 | 293* | -5 | 0 | 125
CCCCCCn1cc(CN2CC(N3CCN(Cc4ccccc4F)CC3)CS2(=O)=O)nn1 (configuration not stated) | -3 | -1 | / | / | 0 | /
CCOc1ccc(OCC(=O)Nc2ccccc2C(F)(F)F)cc1 | 12 | 1 | -9 | -10 | 1 | 91
O=C(Nc1cc([N+](=O)[O-])ccc1O)NC1CCS(=O)(=O)C1 (configuration not stated) | -7 | 0 | -4 | -3 | 0 | 113
OC[C@@H]1CN(Cc2ccc3c(c2)OCO3)C[C@H](n2cnc3c(NCc4ccc(F)cc4)ncnc32)O1 | -1 | 0 | / | 14 | 0 | /
Cc1ccc(C(=O)Nc2cccc(C(F)(F)F)c2)cc1NC(=O)c1csc(-c2ccncc2)n1 | 10 | -1 | 1 | 55*! | 0 | 95
O=C(Nc1ccccc1)c1cc([N+](=O)[O-])ccc1Cl | 28 | -2 | 4 | 8 | 0 | 92
c1ccc(CNc2nc(NCCc3ccncc3)c3sccc3n2)cc1 | -1 | 4 | / | -22 | 0 | /
O=C(NCc1ccccn1)Nc1ccc(F)c(Cl)c1 | 0 | 0 | -2 | 0 | 0 | 95
CC(C)c1ccc(NC2CCCN(C(=O)CN3CCCC3=O)C2)cc1 (configuration not stated) | -2 | -2 | 24 | -6 | 0 | 84
COCCCn1c(=NC(C)=O)c(C#N)cc2c(=O)n3cccc(C)c3nc21 | 18 | 3 | -24 | 7 | 0 | 105
CC(=O)Oc1cc(C(=O)OCC(=O)NC23CC4CC(CC(C4)C2)C3)cc(OC(C)=O)c1OC(C)=O | -4 | 1 | / | 84* | 0 | /
COc1ccc(-c2cc(C(F)F)n3ncc(C(=O)Nc4ccc(C(=O)N5CCOCC5)cc4)c3n2)cc1 | 8 | 0 | -20 | 71* | 0 | 102
